From PubChem BioAssay come the findings set out here.

The nature of test [1]: Wnt pathway potentiators raising nuclear beta-catenin – imaging, WNT3A-conditioned medium, mouse C2C12, NPC library, primary screen (AID 1117326; in the data active means nuclear beta-catenin stimulation mostly above about 4.2%, no sharp cut-off; inactive means mostly below about 10%). Conditions: stronger effect = higher value.
Test [2] in a line: stimulators of insulin release from INS-1E, primary screen, cell-based, 5 mM glucose, NPC library (AID 1117329;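 active means compound raises insulin release from rat beta cells at 5 mM glucose, no numeric limit stated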). The conditions noted are these: rat INS-1E insulin secretion, at 10 µM, stronger effect = higher value.
Test [3] in a line: growth inhibition of GSK3B-pretreated HCT116 cells – cell-based, CellTiter-Glo, 0.2 to 20 µM (AID 1117336). Conditions: HCT116 viability after GSK3B inhibitor, at 20 µM, stronger effect = higher value. In general terms: Cellular ATP, detected with luciferase, serves as a proxy for viable cell number.
Test [4] is described as follows: inhibition of endothelial tube formation, primary screen, imaging, VEGF stimulated, CD31 staining, tube area, NPC library (AID 1117340;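 active means compound that reduces growth-factor-driven endothelial tube area in a mixed cell culture, no cutoff stated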). The conditions noted are these: VEGF-stimulated ADSC/ECFC co-culture, at 10 µM, stronger effect = higher value.
The nature of test [5]: GLP1 release stimulators, primary, NCI-H716, NPC library (AID 1117341;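 active means compound raises GLP1 secretion from the human gut endocrine cells, with no numeric limit stated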). Conditions: NCI-H716 cells, at 10 µM, stronger effect = higher value.
A short description of test [6]: HCT116 colon cancer cell growth inhibition, primary screen, CellTiter-Glo luminescence, NPC library (AID 1117342;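 active means compounds that lower survival of HCT116 colon cancer cells in the luminescence readout, no numeric limit stated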). Conditions: at 20 µM (top of the series).
A short description of test [7]: reduced SW480 viability measured with CellTiter-Glo, NPC library, primary (AID 1117343;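 active means compounds that lower viability of the colon cancer cells in the luminescence readout, with no numeric limit stated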). Conditions: CellTiter-Glo luminescence; at 20 µM (top of the series).
Test [8] is described as follows: NPC library primary testing for decreased DLD-1 cell viability via CellTiter-Glo (AID 1117346;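 active means compounds that lower survival of DLD-1 colon cancer cells in the luminescence readout, no cutoff given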). Conditions: DLD-1 viability, CellTiter-Glo luminescence; at 20 µM (top of the series).
Test [9] addresses 6-phosphogluconate dehydrogenase, decarboxylating (Homo sapiens) (UniProt P52209). Kind of test: inhibition of human phosphogluconate dehydrogenase – biochemical, recombinant enzyme, NADPH absorbance, primary screen (AID 1159550;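 active means at least 20% inhibition of 6-phosphogluconate dehydrogenase activity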). Conditions: recombinant 6PGD, NADPH absorbance 341 nm; at 10 µM; stronger effect = higher value.
Test [10] can be described thus: EMT-state selective cytotoxicity in co-culture – imaging, PC-3E GFP, TEM4-18 mCherry, primary screen (AID 1345086;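 active means compounds killing one labelled cell type while sparing the other, by normalised counts and ratio limits, not self-fluorescent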;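 on all read-outs here: cells exposed to compound for 72 h before imaging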;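 on red/green cell ratio (normalised): normalised mesenchymal count divided by normalised epithelial count so high means epithelial killing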). Conditions: PC-3E GFP / TEM4-18 mCherry co-culture, imaging cell counts, at 1 µM; for red/green cell ratio (normalised): actives lie on both sides, counts scaled to control wells, 1 = unselective.
A short description of test [11]: MELAS cybrid and Rieske KO viability enhancers – cell-based, MELAS cybrids, Rieske KO mouse fibroblasts, CellTiter-Glo, primary screen (AID 1508586;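 active means mean z-score across replicates of 1.96 or higher in either the MELAS or the Rieske mutant cell line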;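 further: z relative to plate mean and SD of compound and empty wells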). Conditions: low glucose.
Test [12] deals with NAD(+) hydrolase SARM1 (Homo sapiens) (UniProt Q6SZW1). Put plainly: blocking NAD cleavage by SARM1 SAM-TIR – cell lysate, NAD-Glo luminescence (AID 1508614;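 active means compound whose remaining NAD level is above about 45 nM, limit read from the data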). The conditions noted are these: SAM-TIR HEK293T lysate NADase, at 1 µM, stronger effect = higher value.
Chain of NAD(+) hydrolase SARM1 (Homo sapiens) (Q6SZW1 whole entry, looked up, the tested form may be a part): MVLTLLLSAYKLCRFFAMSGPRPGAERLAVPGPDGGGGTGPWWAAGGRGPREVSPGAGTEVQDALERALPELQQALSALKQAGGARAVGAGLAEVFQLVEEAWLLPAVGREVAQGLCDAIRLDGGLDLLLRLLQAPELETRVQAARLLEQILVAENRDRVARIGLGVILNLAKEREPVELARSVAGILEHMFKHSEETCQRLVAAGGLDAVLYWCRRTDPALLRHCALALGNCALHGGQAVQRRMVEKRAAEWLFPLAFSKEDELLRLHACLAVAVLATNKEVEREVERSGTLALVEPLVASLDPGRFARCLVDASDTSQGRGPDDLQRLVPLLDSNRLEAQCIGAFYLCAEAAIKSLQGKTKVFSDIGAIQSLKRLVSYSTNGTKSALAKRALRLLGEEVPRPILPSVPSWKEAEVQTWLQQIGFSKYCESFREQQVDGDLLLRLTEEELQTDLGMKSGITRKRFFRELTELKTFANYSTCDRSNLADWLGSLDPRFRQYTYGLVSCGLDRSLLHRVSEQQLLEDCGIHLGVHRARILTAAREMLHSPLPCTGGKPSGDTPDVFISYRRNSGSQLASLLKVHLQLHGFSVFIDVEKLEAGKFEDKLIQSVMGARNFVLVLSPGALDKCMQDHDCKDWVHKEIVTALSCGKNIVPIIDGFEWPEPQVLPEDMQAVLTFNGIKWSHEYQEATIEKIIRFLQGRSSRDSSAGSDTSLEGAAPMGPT
In test [13] the target is Mitogen-activated protein kinase 7 (Homo sapiens) (UniProt Q13164). Put plainly: Gal4-ERK5 driven luciferase induction – cell-based, HTS, primary screen (AID 1508626;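 active means luciferase signal above three times the same-plate solvent-only control wells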;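 further: luciferase driven by Gal4-ERK5 fusion binding five Gal4 sites before minimal TATA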). The conditions noted are these: HeLa Gal4-ERK5 transactivation, 18 h, at 5 µM, stronger effect = higher value.
Chain of Mitogen-activated protein kinase 7 (Homo sapiens) (Q13164 whole entry, looked up, the tested form may be a part): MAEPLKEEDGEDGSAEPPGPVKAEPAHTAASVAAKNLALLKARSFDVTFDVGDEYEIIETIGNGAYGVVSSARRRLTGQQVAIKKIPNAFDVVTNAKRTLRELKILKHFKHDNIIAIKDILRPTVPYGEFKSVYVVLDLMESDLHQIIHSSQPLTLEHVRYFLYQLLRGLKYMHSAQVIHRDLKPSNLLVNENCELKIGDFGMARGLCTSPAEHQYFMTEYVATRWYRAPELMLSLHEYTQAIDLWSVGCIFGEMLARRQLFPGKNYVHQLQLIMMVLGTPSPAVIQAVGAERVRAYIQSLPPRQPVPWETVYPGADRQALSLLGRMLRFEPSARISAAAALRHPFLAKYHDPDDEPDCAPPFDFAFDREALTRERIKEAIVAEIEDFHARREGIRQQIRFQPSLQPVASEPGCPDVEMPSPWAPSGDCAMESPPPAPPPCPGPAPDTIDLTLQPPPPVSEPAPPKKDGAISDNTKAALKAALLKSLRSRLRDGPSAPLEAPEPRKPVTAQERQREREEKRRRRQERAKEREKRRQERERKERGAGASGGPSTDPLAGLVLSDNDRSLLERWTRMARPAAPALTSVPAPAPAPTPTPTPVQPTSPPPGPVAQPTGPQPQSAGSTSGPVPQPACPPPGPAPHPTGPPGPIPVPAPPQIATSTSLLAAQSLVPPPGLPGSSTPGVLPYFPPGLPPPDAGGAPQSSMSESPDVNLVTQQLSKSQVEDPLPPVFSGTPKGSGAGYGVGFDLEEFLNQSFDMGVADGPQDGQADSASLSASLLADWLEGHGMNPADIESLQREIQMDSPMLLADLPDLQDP
Test [14] in a line: P. berghei load reduction in hepatocytes – cell-based, HepG2, luciferase luminescence, HepG2 viability, primary screen (AID 624349; in the data active means parasite load remaining mostly below about 12%, no sharp cut-off; inactive means mostly above about 10%;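 further: 100% = mean of DMSO negative control wells on the same plate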). Conditions: P. berghei liver stage in HepG2, luciferase luminescence, concentration not given here; parasite load remaining: stronger effect = lower value; viability: measured here: HepG2 viability without parasites.
Test [15] is described as follows: signal quenchers or enhancers, Cy5 substrate/SSB – biochemical, NIH Clinical Collection, E. coli SSB, artefact control for HCV NS3 helicase inhibitor project (AID 743268; call rule not given here). Conditions: Cy5-oligo bound E. coli SSB, fluorescence interference.
In test [16] the test system is Hepatitis C virus NS3 helicase. Kind of test: blockers of NS3h binding to DNA – biochemical, fluorescence polarization, NIH Clinical Collection, primary screen (AID 743270; call rule not given here). The conditions noted are these: NS3 helicase binding to Cy5-dT15 DNA, stronger effect = higher value, concentration not given here.
Test [17] has as its target Single-stranded DNA-binding protein (Escherichia coli (strain K12)) (UniProt P0AGE0). Kind of test: SSB-ssDNA binding inhibitors – biochemical, fluorescence polarization, NIH Clinical Collection, counter-screen for HCV NS3 helicase inhibitor project (AID 743271; in the data active means inhibition above about 28%). Conditions: E. coli SSB-DNA binding, stronger effect = higher value, concentration not given here. A general note: Fluorescence polarisation rises when a labelled molecule tumbles more slowly, as on binding a larger partner.

Test [18] in a line: compounds distorting NS3 helicase fluorescence signal – biochemical, NIH Clinical Collection, artefact control for HCV NS3 helicase inhibitor project (AID 743272; call rule not given here;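 further: HCV NS3 helicase with a Cy5 labelled single stranded DNA probe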). The conditions noted are these: fluorescence interference counterscreen, HCV NS3 helicase assay; stronger effect = lower value. Background: Counterscreens check selectivity or assay interference.
Test [19] is described as follows: viability loss with induced miR-34 in A549 – imaging, A549 dox-inducible miR-34, nuclei and caspase counts, primary screen (AID 1347080;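 active means compounds whose cell count with miR-34 switched on is under 0.7 times the count with it off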). The conditions noted are these: A549 miR-34 inducible, Hoechst nuclei count, 48 h.
In the next test the test system is F380Y. Put plainly: BK channel mutant inhibitors and activators – cell-based, U2OS BacMam, thallium flux, beta subunits, selectivity assay, profiling panel (AID 1259406;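 active means thallium flux through the channel raised or lowered by more than 3 SD from vehicle-only wells, actives on both sides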;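 further: initial slope of Thallos dye fluorescence rise after thallium is added; log ratio against the mean of 0.3% DMSO vehicle wells on the same plate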). The conditions noted are these: U2OS BacMam BK variants, at 30 µM.
Setting [20] is: measured here: epithelial PC-3E GFP cell survival.
Where [21] appears, read: measured here: mesenchymal TEM4-18 mCherry cell survival.
Where [22] appears, read: MELAS cybrid survival, CellTiter-Glo 48 h, stronger effect = higher value.
Where [23] appears, read: Rieske KO mouse fibroblast survival, CellTiter-Glo 72 h.
Setting [24] is: stronger effect = lower value, cell number ratio, induced over uninduced.
[25] abbreviates: measured here: relative caspase fold change +Dox/-Dox.
[26] abbreviates: measured here: total cells with miR-34 induction, stronger effect = lower value.
[27] abbreviates: measured here: total cells without miR-34 induction.

The structures appear in SMILES notation. Where “and” joins values, the source holds several entries; their conditions need not be identical. Equal entries are not always repeated. Calls of active or inactive are those of the source.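 How the source made its calls, unless noted: active means compounds lowering colon cancer cell viability after pretreatment blocking the GSK3B kinase; inactive means the rest.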

Chain of 6-phosphogluconate dehydrogenase, decarboxylating (Homo sapiens) (P52209 whole entry, looked up): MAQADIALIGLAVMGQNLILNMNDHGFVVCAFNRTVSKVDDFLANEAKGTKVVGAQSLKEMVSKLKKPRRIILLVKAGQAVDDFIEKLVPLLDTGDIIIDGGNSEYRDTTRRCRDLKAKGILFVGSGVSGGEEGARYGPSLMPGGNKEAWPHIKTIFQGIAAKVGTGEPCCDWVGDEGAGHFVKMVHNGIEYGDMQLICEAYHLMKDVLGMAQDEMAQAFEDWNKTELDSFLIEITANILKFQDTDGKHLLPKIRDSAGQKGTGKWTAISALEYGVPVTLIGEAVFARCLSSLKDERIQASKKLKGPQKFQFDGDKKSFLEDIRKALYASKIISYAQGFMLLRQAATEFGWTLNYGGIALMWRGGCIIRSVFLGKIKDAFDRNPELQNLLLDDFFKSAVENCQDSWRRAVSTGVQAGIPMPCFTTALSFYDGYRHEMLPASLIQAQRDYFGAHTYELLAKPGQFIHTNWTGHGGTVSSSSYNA

Usually inhibition stands for the drop in the measured response relative to a control, in per cent. Regarding `CNC(=O)Oc1ccc2c(c1)[C@]1(C)CCN(C)[C@@H]1N2C`, the nuclear beta-catenin stimulation is -0.4% (inactive) in test [1] (at 10 µM) and 0% in test [1] (stimulation, at 2 µM). Moreover, the insulin secretion stimulation in [2] was 5% (inactive). In addition, the viability decrease in [3] is 5% (inactive). In test [4], the tube area decrease was -23.5% (inactive). In addition, in test [5], the GLP1 secretion stimulation was 3.8% (inactive). Also, the inhibition of viability in [6] was 23.3% (inactive). Further, the viability decrease (inhibition) in [7] is 38.9% (inactive); in [8] it was 0.2% (inactive). For the same molecule, the inhibition in [9] is -7.09% (inactive) and -14.3% (inactive) and -6.98% (inactive). The red/green cell ratio (normalised) in [10] is 0.96 (inactive). The normalised cell number in test [10] (setting [20]) is 1.03; in test [10] (setting [21]), 1. Also, the z-score was -0.485 (inactive) and 0.886 (inactive) in test [11] (setting [22]); -0.245 and 0.787 in test [11] (setting [23]). Besides, the remaining NAD in test [12] was 10 nM (inactive). Also, in [13], the luciferase signal was 40 AU (inactive).
What is called viability is a read-out of living cells in per cent, often relative to untreated cells. Consider `CC1(C)O[C@@H]2C[C@H]3[C@@H]4C[C@H](F)C5=CC(=O)C=C[C@]5(C)[C@H]4[C@@H](O)C[C@]3(C)[C@]2(C(=O)CO)O1`, for which the parasite load remaining in test [14] was 33.4% (inactive) and 143% (inactive). Moreover, the viability in [14] is 88.6% and 103%. Moreover, the fluorescence ratio in [15] is 1.07 (inactive); in test [18], 0.99 (inactive). For the same molecule, the inhibition was -0.45% (inactive) in [16], -1.24% (inactive) in test [17] and -16.5% (inactive) in [9]. Also, the nuclear beta-catenin stimulation in test [1] (at 10 µM) is -0.2% (inactive); in test [1] (stimulation, at 2 µM) it was 1.6%. In test [2], the insulin secretion stimulation was 1.6% (inactive). Also, the viability decrease in test [3] is -31.1% (inactive). Besides, in test [4], the tube area decrease was -14.6% (inactive). The GLP1 secretion stimulation in [5] is -0.5% (inactive). In addition, the inhibition of viability in test [6] was -1.83% (inactive). The values for the viability decrease (inhibition) in [7] and in test [8] were 15% (inactive) and -3.1% (inactive), respectively. Also, the fold change in [19] (setting [24]) is 1 (inactive) and 0.779 (inactive); in [19] (setting [25]) it was 1.38 and 0.877. Further, the cell count in test [19] (setting [26]) is 7820 and 5180; in test [19] (setting [27]), 7800 and 6650. The z-score in test [11] (setting [22]) is -0.397 (inactive); in [11] (setting [23]) it was 0.665. Besides, the remaining NAD in [12] is 10 nM (inactive). Moreover, the luciferase signal in test [13] is 344 AU (active). For the same molecule, in the test on F380Y, the log fold change Tl+ flux is 0.00732 (inactive).
For the molecule `CC[C@]1(O)C[C@@H]2CN(CCc3c([nH]c4ccccc34)[C@@](C(=O)OC)(c3cc4c(cc3OC)N(C)[C@H]3[C@@](O)(C(=O)OC)[C@H](OC(C)=O)[C@]5(CC)C=CCN6CC[C@]43[C@@H]65)C2)C1`, the nuclear beta-catenin stimulation was 78.2% (active) and 46.4% (active) in test [1] (at 10 µM); 49.7% and 61.6% in test [1] (stimulation, at 2 µM). Moreover, the insulin secretion stimulation in test [2] was 5.8% (inactive) and 3.65% (inactive). In addition, the viability decrease in test [3] was 84.6% (active) and 97.7% (active). For the same molecule, the tube area decrease in [4] was 108% (active) and 104% (active). Besides, the GLP1 secretion stimulation in test [5] was -1.3% (inactive) and 5.9% (inactive). For the same molecule, in test [6], the inhibition of viability was 79.8% (active) and 74.2% (active). Besides, the viability decrease (inhibition) in [7] is 89.7% (active) and 76.2% (active); in test [8] it was 84.7% (active) and 75.3% (active). Besides, the figures for the fold change in [19] (setting [24]) and in [19] (setting [25]) were 1.08 (inactive) and 0.797, respectively. Moreover, the figures for the cell count in [19] (setting [26]) and in test [19] (setting [27]) were 794 and 738, respectively. Besides, the remaining NAD in [12] was 10 nM (inactive). Also, the luciferase signal in test [13] is 72 AU (inactive).
For `COc1cc2nc(N3CCN(C(=O)c4ccco4)CC3)nc(N)c2cc1OC`, the nuclear beta-catenin stimulation was 47.5% (active) in test [1] (at 10 µM) and 7.8% in test [1] (stimulation, at 2 µM). Also, in [2], the insulin secretion stimulation was 0.2% (inactive). In addition, in test [3], the viability decrease is 80.9% (active). Besides, the tube area decrease in test [4] is -2.7% (inactive). Also, the GLP1 secretion stimulation in test [5] was 9.5% (inactive). For the same molecule, in test [6], the inhibition of viability was 46.9% (inactive). Besides, the viability decrease (inhibition) in test [7] was 120% (active); in [8], 78.7% (active). Also, the inhibition in [9] is 8.49% (inactive). For the same molecule, the red/green cell ratio (normalised) in [10] is 1.27 (inactive). The values for the normalised cell number in test [10] (setting [20]) and in test [10] (setting [21]) were 0.98 and 1.25, respectively. The z-score in [11] (setting [22]) was 1.14 and 0.169 (inactive); in test [11] (setting [23]), 2.19 and 0.838. Further, the remaining NAD in [12] is 10 nM (inactive). For the same molecule, in [13], the luciferase signal was 128 AU (inactive). In the test on F380Y, the log fold change Tl+ flux is 0.00597 (inactive).
